Results filed as inconclusive are left out. A structure can be active in one record and inactive in another. Calls of active or inactive are those of the source. Rule for the calls, unless noted: active = hit-call score of the fitted dose curve at least 0.9, where 1 is the maximum; inactive = score below 0.9.
How the values were obtained:
[1] = CCTE_Shafer_MEA_dev_burst_rate: CCTE's Neural Network Formation Assay for Burst Rate, Shafer Lab (AID 2284042);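 for AC50: potency for loss of burst rate below DMSO control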
How it was run: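 Rat primary cortical cultures on PEI/laminin MEA; compound from plating, re-dosed at DIV 5, 9 media change. Single-electrode bursts/recording length, well mean of active electrodes; AUC over DIV 5–12 recordings; loss-of-signal vs DMSO.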

[2] = CCTE_Shafer_MEA_dev_bursting_electrodes_number: CCTE's Neural Network Formation Assay for Number of Bursting Electrodes, Shafer Lab (AID 2284043; active = hit-call score of the fitted dose curve at least 0.9, where 1 is the maximum;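 for AC50: potency is for loss of bursting electrodes relative to DMSO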)
How it was run: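 Primary rat cortical neurons were cultured on PEI-coated 48-well MEA plates (16 electrodes/well) and exposed from plating through day 12, with compound renewed at feeds on DIV 5 and 9. Electrodes bursting ≥1 per 2 min were counted on DIV 5, 7, 9, 12; trapezoidal AUC taken.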

[3] = CCTE_Shafer_MEA_dev_per_burst_interspike_interval: CCTE's Neural Network Formation Assay for Burst Interspike Interval, Shafer Lab (AID 2284044);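 note: mean spike spacing inside bursts as AUC over recordings on days 5 7 9 12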;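 for AC50: potency for a decrease of within-burst interspike interval below DMSO level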
How it was run: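 Rat cortical primary cultures, 16 electrodes/well; compound from plating, renewed with full media change DIV 5 and 9. Spikes via adaptive detector; per-burst ISI well-mean over active bursting electrodes; AUC of DIV 5/7/9/12 recordings; loss-direction fit vs DMSO.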

[4] = CCTE_Shafer_MEA_dev_burst_duration_mean: CCTE's Neural Network Formation Assay for Mean Burst Duration, Shafer Lab (AID 2284045);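 for AC50: curve fitted for loss meaning shorter burst duration than DMSO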
How it was run: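 Primary rat cortical neurons on PEI-coated 16-electrode MEA wells, exposed from plating through day 12 with compound renewed at DIV 5 and 9; spontaneous activity recorded days 5, 7, 9, 12. Well-mean burst duration collapsed as trapezoidal AUC, fitted for loss versus DMSO.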

[5] = CCTE_Shafer_MEA_dev_inter_network_spike_interval_mean: CCTE's Neural Network Formation Assay for Mean Inter-network Spike Interval, Shafer Lab (AID 2284047)
How it was run: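 Primary rat cortical neurons on PEI-coated 48-well MEAs (16 electrodes/well) were exposed from plating day 0 to DIV 12, with dosing renewed at DIV 5 and 9. Recordings at DIV 5, 7, 9, 12 were collapsed by trapezoidal AUC, loss-of-signal fit vs DMSO.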

[6] = CCTE_Shafer_MEA_dev_network_spike_number: CCTE's Neural Network Formation Assay for Number of Network Spikes, Shafer Lab (AID 2284048);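 note: synchronized bursts across electrodes counted on days 5 7 9 12 and integrated as AUC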;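 for AC50: fit as a loss of signal meaning fewer network spikes than DMSO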
How it was run: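 Primary rat cortical neurons were seeded at 1.5 x 10^5 cells/well on PEI-coated 16-electrode MEA wells with laminin, exposed from plating day 0, compound renewed at DIV 5 and 9. Network spikes were recorded on days 5, 7, 9, 12 and summarized as trapezoidal AUC versus DMSO.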

[7] = CCTE_Shafer_MEA_dev_network_spike_peak: CCTE's Neural Network Formation Assay for Mean Number of Electrodes in Network Spike, Shafer Lab (AID 2284049);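 for AC50: fitted for loss of signal meaning fewer electrodes in network spikes than DMSO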
How it was run: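 Continuous 12-day exposure of rat cortical cultures, starting at plating, on MEA plates. Endpoint: electrodes participating in network-spike peaks, AUC across DIV 5–12, DMSO as negative control.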

[8] = CCTE_Shafer_MEA_dev_spike_duration_mean: CCTE's Neural Network Formation Assay for Mean Spike Duration, Shafer Lab (AID 2284051);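 note: mean network spike duration pooled as area under curve over DIV 5 to 12 recordings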;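 for AC50: potency for a decrease in mean network spike duration versus DMSO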
How it was run: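 Rat cortical primary cultures, 48-well MEA (16 electrodes/well); compound from plating, renewed DIV 5, 9. Network spike duration (AxIS adaptive detector) recorded DIV 5/7/9/12, combined as trapezoidal AUC; loss direction vs DMSO.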

[9] = CCTE_Shafer_MEA_dev_network_spike_duration_std: CCTE's Neural Network Formation Assay for Standard Deviation of Network Spike Duration, Shafer Lab (AID 2284052);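 note: area under curve of spike duration SD across recording days 5 to 12; hits are decreases in network spike duration SD versus DMSO vehicle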
How it was run: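 Rat cortical cultures, 1.5 x 10^5 cells/well, exposed continuously from plating to DIV 12 with media/compound renewal at DIV 5, 9. Spontaneous activity recorded DIV 5/7/9/12, AxIS adaptive spike detector; AUC across days; negative direction vs DMSO.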

[10] = CCTE_Shafer_MEA_dev_per_network_spike_spike_number_mean: CCTE's Neural Network Formation Assay for Mean Number of Spikes in a Network Spike, Shafer Lab (AID 2284053);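 for AC50: fitted as decrease in spikes per network spike relative to DMSO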
How it was run: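 Rat cortical primary cultures on 48-well MEA; compound from day 0, re-dosed with full media change DIV 5, 9. Recorded DIV 5, 7, 9, 12; spikes in 0.05 s window at network-spike peak ÷ total network spikes; AUC; loss vs DMSO.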

[11] = CCTE_Shafer_MEA_dev_AB: CCTE's Alamar Blue Assay for Cytotoxicity in the Neural Network Formation Assay, Shafer Lab (AID 2284083; active = hit-call score of the fitted dose curve at least 0.9, where 1 is the maximum;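 note: resazurin reduction fluorescence as viability of cultured neurons; twelve days of exposure from plating with re-dosing on DIV 5 and 9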)
How it was run: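 Rat cortical primary cultures, 1.5 x 10^5 cells/well on MEA; continuous compound exposure over 12 days of network development, re-dosed with full medium change DIV 5 and 9. Alamar Blue fluorescence; loss of signal = cytotoxicity vs DMSO baseline.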

[12] = CCTE_Shafer_MEA_dev_mutual_information_norm: CCTE's Neural Network Formation Assay for Mutual Information Normalization, Shafer Lab (AID 2284091);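 for AC50: mutual information between electrodes summarised as area under curve across four recording days; potency is for a decrease in mutual information relative to DMSO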
How it was run: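 Rat cortical cultures, 48-well MEA, continuous exposure DIV 0–12 with full media/compound change DIV 5 and 9. Readout: inter-electrode mutual information, AxIS adaptive spike detection; AUC across DIV 5/7/9/12 recordings; DMSO baseline, negative fitting direction.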

[13] = CCTE_Shafer_MEA_dev_correlation_coefficient_mean: CCTE's Neural Network Formation Assay for Mean Correlation Coefficient, Shafer Lab (AID 2284093);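 for AC50: well mean pairwise spike train correlation integrated as AUC over recording days 5 to 12; potency fitted for loss of correlation relative to DMSO vehicle wells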
How it was run: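 Rat cortical cultures, 1.5 x 10^5 cells/well, dosed from day 0 for 12 days. Spontaneous spikes recorded DIV 5/7/9/12; electrode-pair correlation coefficients averaged, AUC taken. Fit in loss direction vs DMSO.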

[14] = UKN5_HCS_SBAD2_cell_viability: Viability Assessment in the University of Konstanz (UKN) Leist Lab Neurite Outgrowth Assay in human iPSC-derived immature Dorsal Root Ganglia Neurons (UKN5) (AID 2284056)
How it was run: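 iPSC-derived immature peripheral neurons (SBAD2) seeded on Matrigel with CHIR99021, SU5402 and DAPT, dosed 1 h later for 24 h. Viability from Hoechst H-33342 and calcein-AM live staining, high-content imaging; bidirectional fit versus DMSO.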

[15] = CCTE_Shafer_MEA_dev_LDH: CCTE's Lactate Dehydrogenase Assay for Cytotoxicity in the Neural Network Formation Assay, Shafer Lab (AID 2284068; active = hit-call score of the fitted dose curve at least 0.9, where 1 is the maximum;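 note: exposure for twelve days from plating with re-dosing on DIV 5 and 9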)
How it was run: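 Rat cortical primary neurons, MEA culture; dosing day 0–12, full medium plus compound exchange DIV 5, 9. Read-out: LDH enzyme activity, spectrophotometric. DMSO = negative control/baseline; signal loss → cytotoxicity.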

[16] = UKN5_HCS_SBAD2_neurite_outgrowth: University of Konstanz (UKN) Leist Lab Neurite Outgrowth Assay in human iPSC-derived immature Dorsal Root Ganglia Neurons (UKN5) (AID 2284070); conditions: actives raise or lower the signal
How it was run: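 Human iPSC-derived immature DRG neurons (SBAD2) on Matrigel with CHIR99021 (1.5 uM), SU5402 (5 uM), DAPT (5 uM); compounds added 1 h post-seeding for 24 h. Calcein-AM neurite area imaged; bidirectional fit vs DMSO.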

[17] = CCTE_Shafer_MEA_acute_LDH: CCTE's Lactate Dehydrogenase Assay for Cytotoxicity in the Neural Acute Assay, Shafer Lab (AID 2284086; active = hit-call score of the fitted dose curve at least 0.9, where 1 is the maximum;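 note: active means LDH release rises above DMSO vehicle level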)
How it was run: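 Primary rat cortical neurons on 48-well MEA plates, treated on day 13 or 15 post-plating. After the 40-min recording with compound, medium LDH release was read by absorbance at 490 nm. Gain of signal was fitted against DMSO negative control.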

[18] = CCTE_Shafer_MEA_acute_AB: CCTE's Alamar Blue Assay for Cytotoxicity in the Neural Acute Assay, Shafer Lab (AID 2284069; active = hit-call score of the fitted dose curve at least 0.9, where 1 is the maximum;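 note: active compounds lower the viability signal compared with DMSO wells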)
How it was run: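 Read-out: resazurin fluorescence (ex 544, em 590 nm) after CTB reagent at 1:6 dilution in fresh media. Cells: primary rat cortical neuron networks, DIV 13 or 15, chemically exposed on MEA plates; DMSO as negative control/baseline.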

Measured: AC50

NC(C(F)(F)F)C(F)(F)F
not listed: [14] | [15] | [16] | [17] | [18]
inactive: all other assays above

FC(F)=C(F)C(F)(F)C(F)(F)C(F)(F)C(F)F
not listed: [2] | [11] | [14] | [15] | [16] | [17] | [18]
inactive: all other assays above

Nc1ccn([C@@H]2O[C@H](CO)[C@@H](O)C2O)c(=O)n1 (some centres undefined)
active: [1] 314 nM | [2] 333 nM | [3] 850 nM | [4] 856 nM | [6] 125 nM | [7] 329 nM | [8] 358 nM | [9] 239 nM | [10] 205 nM | [15] 1000 nM | [16] 611 nM | [11] 969 nM | [12] 74.4 nM | [13] 91.9 nM
inactive: [5] | [14]

OCC(F)(F)C(F)(F)C(F)(F)C(F)(F)C(F)(F)C(F)(F)C(F)(F)C(F)(F)C(F)(F)C(F)(F)C(F)(F)F
active: [2] 6730 nM | [7] 8240 nM | [8] 6130 nM | [10] 6630 nM | [15] 9450 nM | [11] 18900 nM | [12] 4610 nM | [13] 8060 nM
inactive: [1] | [2] | [3] | [4] | [5] | [6] | [7] | [8] | [9] | [10] | [15] | [11] | [12] | [13]

O=C1NS(=O)(=O)c2ccccc21
not listed: [11] | [14] | [16] | [18]
inactive: all other assays above

CN(C)CCOC(c1ccccc1)c1ccccc1
active: [2] 4330 nM | [7] 10000 nM | [8] 10000 nM | [13] 15500 nM
not listed: [14] | [15] | [16]
inactive: all other assays above

O=C(O)CCC(F)(F)C(F)(F)C(F)(F)C(F)(F)C(F)(F)F
not listed: [11] | [14] | [16] | [17] | [18]
inactive: all other assays above
